Hits are enriched below; roughly 1.6% of the tested compounds scored in any of these assays.
3CLpro inhibitor – SARS-CoV 3CLpro protease inhibition. actives 0.14% (n = 290,000). recombinant SARS-CoV 3CLpro, quenched FRET peptide cleavage. P0C6X7. inhibition, % at 6 µM. AID 1706; in the data active means inhibition above about 12%
PrP 5UTR inh – inhibition of PrP 5' UTR reporter expression | cell-based PrP 5' UTR mRNA reporter, plate reader | inhibition, % (no concentration beside the values) | actives 0.35% (n = 340,000) | AID 488862; in the data active means inhibition above about 52%; further: 0 = median of the neutral control wells
PfHsp40 rescue – rescue of PfHsp40-mediated yeast toxicity; AID 504582; actives 0.68% (n = 340,000); S. cerevisiae expressing PfHsp40, growth rescue, ATP luminescence; growth rescue, % at 12.5 µM; in the data active means growth rescue above about 28%, passing the limit was not always enough;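 further: yeast W303a lacking pdr1 and pdr3 grown in galactose medium; growth measured after three days at 30 °C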
PrPC TRFRET – cell surface PrPC inhibition, primary TR-FRET screen; AID 720596; actives 0.43% (n = 370,000); P04156; TR-FRET read-out; inhibition, % at 13.8 µM; in the data active means inhibition above about 24%; further: 0% = median of the test wells and 100% = reference compound wells
BH1578 lux ind – inducers of Vibrio cholerae quorum light production without autoinducers; actives 0.16% (n = 350,000); V. cholerae BH1578 lux reporter, luminescence, 6 h; activation, % at 18.7 µM; AID 588436; in the data active means activation mostly above about 9.7%, no sharp cut-off
PriA SSB inh – blocks PriA binding to SSB C-terminal tail; AlphaScreen SSBct-PriA binding, biotinylated peptide; AID 1272365; actives 0.6% (n = 430,000); inhibition, % at 33 µM; in the data active means inhibition mostly above about 37%, no sharp cut-off; inactive means mostly below about 20%;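 further: plate controls were negative control peptide for no effect and reference peptide for full effect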
PrP 5UTR single – prion 5' UTR mRNA inhibition, cherry-pick retest; inhibition, % at 2.5 µM; cell-based prion protein 5' UTR reporter, plate reader; shares compounds with PrP 5UTR inh; actives 48% (n = 1,100); in the data active means inhibition above about 54%
PrPC confirm – cell surface PrPC inhibition, TR-FRET confirmation; shares compounds with PrPC TRFRET; cell surface PrPC level; inhibition, % at 13.8 µM; actives 65% (n = 1,500); AID 743200; in the data active means inhibition above about 25%
LD9 cytotox – counter-screen for PrPc inhibitors: cytotoxicity in LD9 cells. shares compounds with PrPC TRFRET. inhibition, % at 13.8 µM. luminescence viability. actives 29% (n = 1,500); in the data active means inhibition above about 9.5%
Active calls of the source: *; i = inactive; nt = no result shown; ! = repeats disagree.

SMILES	3CLpro inhibitor	PrP 5UTR inh	PfHsp40 rescue	PrPC TRFRET	BH1578 lux ind	PriA SSB inh	PrP 5UTR single	PrPC confirm	LD9 cytotox
CCN(CC)c1ccc(C(=C2C=CC(=[N+](CC)CC)C=C2)c2ccccc2)cc1	nt	56*	-1	85*	-1	48	88*	90*	99*
COc1ccccc1COc1cc(NC(=O)c2cnccn2)ncn1	nt	nt	nt	nt	nt	-14	nt	nt	nt
C[C@H]1CCC/C=C/[C@@H]2C[C@H](O)C[C@H]2[C@H](O)/C=C/C(=O)O1	nt	79*	47*!	95*	0	nt	87*	95*	4
CC(=O)OC[C@]12CCC(C)=C[C@H]1O[C@@H]1[C@H](O)[C@@H](OC(C)=O)[C@@]2(C)[C@]12CO2	nt	90*	nt	88*	0	-1	97*	99*	59*
O=C(NCc1cnn2c1CCCC2)c1cc(-c2cccs2)[nH]n1	nt	nt	nt	nt	nt	8	nt	nt	nt
COC(=O)C12OCC34C(CC5C(C)=C(O)C(=O)CC5(C)C3C(O)C1O)OC(=O)C(OC(=O)/C=C(\C)C(C)C)C24 (stereo unspecified)	nt	93*	3	100*	i	-9	92*	100*	47*
COc1ccc([C@@]23Oc4cc(OC)cc(OC)c4[C@]2(O)[C@H](O)[C@H](C(=O)N(C)C)[C@H]3c2ccccc2)cc1	nt	79*	-2	98*	-1	-2	85*	99*	29*
COc1ccccc1OCC(=O)OCC(=O)NCCN1C(=O)CSC1=O	-3	-4	-1	-2	-2	-11	nt	nt	nt
CCCCCCCCn1c(NS(=O)(=O)c2ccccc2)c(S(=O)(=O)c2ccc(C)cc2)c2nc3ccccc3nc21	nt	nt	nt	nt	nt	33	nt	nt	nt
C[C@@H]1C(=O)N2CCCc3cc(NC(=O)C(C)(C)C)cc1c32	nt	nt	nt	nt	nt	-14	nt	nt	nt
O=c1c2ccccc2nc(COc2ccccc2)n1N=Cc1ccc(O)c(O)c1	nt	nt	nt	nt	nt	0	nt	nt	nt
CC(=O)OC(C)(C)/C=C/C(=O)C(C)(O)C1[C@H](O)C[C@@]2(C)C3CC=C4C(CC[C@@H](O)C4(C)C)[C@]3(CO)C(=O)C[C@]12C (stereo partly specified)	10	81*	-1	30*	-10	-5	90*	33*	3
O=C(O)c1cccc(N/N=C/c2cccs2)c1	2	65*	0	2	0	nt	63*	nt	nt
Cc1nc2c([N+](=O)[O-])c(C)c(C)cc2[nH]1	-2	-4	nt	-4	0	2	nt	nt	nt
C=C1C(=O)O[C@@H]2C[C@@H](C)[C@@H]3C=CC(=O)[C@@]3(C)[C@@H](O)[C@H]12	nt	56*	-2	95*	0	-11	82*	100*	58*
O=C(c1ccccc1Br)N1CCN(c2cc(Cl)ccc2Cl)CC1	nt	nt	nt	nt	nt	9	nt	nt	nt
COC(=O)C12OCC34C(CC5C(C)=C(O)C(=O)CC5(C)C3C(O)C1O)OC(=O)C(OC(=O)C=C(C)C)C24 (stereo unspecified)	nt	83*	1	100*	i	4	86*	101*	35*
COC(=O)c1ccc2c(=O)n(CC(=O)NCCN3CCN(c4ccccc4F)CC3)c(=S)[nH]c2c1	nt	nt	nt	nt	nt	-1	nt	nt	nt
COc1ccc(CC2NCC(O)C2OC(C)=O)cc1 (stereo unspecified)	nt	77*	2	94*	0	-2	95*	99*	51*
COCCN1CCCc2ccc(NS(=O)(=O)c3ccccc3Cl)cc21	nt	nt	nt	nt	nt	21	nt	nt	nt
NC(=S)c1cn(C2OC(CO)C(O)C2O)c2ncnc(N)c12 (stereo unspecified)	0	61*	0	28*	-6	-7	83*	37*	37*
Cc1cc(C)nc(OC2CCC(NC(=O)c3ccncc3)CC2)n1 (stereo unspecified)	nt	nt	nt	nt	nt	-2	nt	nt	nt
CCC1(C)Cc2ccccc2-c2nc[nH]c(=O)c21 (stereo unspecified)	-1	-54	0	4	1	-3	nt	nt	nt
CCC(C)C1NC(=O)C(NC(=O)C(CC(C)C)N(C)C(=O)C2CCCN2C(=O)C(C)O)C(C)OC(=O)C(Cc2ccc(OC)cc2)N(C)C(=O)C2CCCN2C(=O)C(CC(C)C)NC(=O)[C@H](C)C(=O)[C@H](C(C)C)OC(=O)CC1O (stereo partly specified)	nt	94*	-1	97*	6	-7	96*	98*	64*
C=CCc1c(C)nc2sc(C(=O)Nc3ccc(C)cc3)c(N)c2c1C	nt	nt	nt	nt	nt	-19	nt	nt	nt
SMILES	3CLpro inhibitor	PrP 5UTR inh	PfHsp40 rescue	PrPC TRFRET	BH1578 lux ind	PriA SSB inh	PrP 5UTR single	PrPC confirm	LD9 cytotox
Cc1cc(NC(=O)C(=O)NCC2(c3ccc(F)cc3)CC2)no1	nt	nt	nt	nt	nt	-6	nt	nt	nt
CC(=O)CSc1ncnc2sc3c(c12)CCC3	0	10	1	12	1	-15	nt	nt	nt
O=C(Nc1nc2c(s1)CN(C(=O)Nc1cccc(Cl)c1)CC2)c1ccsc1	nt	nt	nt	nt	nt	-7	nt	nt	nt
Nc1ncnc2c1ccn2[C@@H]1O[C@H](CO)[C@@H](O)[C@H]1O	nt	81*	1	77*	0	-3	88*	68*	94*
Cc1cc(-c2nnc(NC(=O)c3ccc(Cc4ccccc4)cc3)o2)nn1C	nt	nt	nt	nt	nt	-4	nt	nt	nt
CC(=O)OC1C(=O)OCC23CCC4(C)OC4C2OC2CC(OC(=O)C=CC=CC(=O)OCCC1C)C3(C)C21CO1 (stereo unspecified)	nt	94*	nt	92*	i	nt	95*	98*	63*
CC(=O)OC1(C)CC(C)C(=O)C(C(O)CC2CC(=O)NC(=O)C2)C1 (stereo unspecified)	nt	63*	12	91*	-1	-1	96*	101*	55*
CC(=O)OC1C(O)C(C)OC(OC2C(OC(=O)C3CCC4C(C3)OC3(CC(OC(=O)/C=C/c5ccccc5)C(C)CO3)C43CO3)OC(C)C(O)C2OC(C)=O)C1O (stereo unspecified)	nt	84*	3	86*	i	-9	83*	98*	67*

Screens from PubChem BioAssay.
